High-throughput results (PubChem BioAssay)
Most compounds without a hit are left out; they make up all but 8.1% or so of the library.
SW480 rerep: induces DNA re-replication in SW480 colon adenocarcinoma cells. SW480 DNA re-replication, Hoechst DNA content imaging, 48 h. Potency, µM (highest dose often 46.1 µM), hits mostly activators. 340,000 tested, 1.8% active. AID 624297; note: nearly all actives have a fitted effect of over 55% in size
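Image-based DNA-content assay: after two days of treatment, nuclei were labelled with the DNA dye Hoechst and imaged, and hits were compounds raising the count of nuclei showing high fluorescence intensity.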
MCF10A rereplic: DNA re-replication induction in MCF 10a cells; MCF 10A DNA re-replication, Hoechst nuclear intensity, 48 h; Potency, µM (highest dose often 46.1 µM), usual class: activators; 350,000 tested, 2.9% active; note: nearly all actives have a fitted effect of over 50% in size
KB-V1 cytotox: kills drug-selected multidrug resistant KB-V1 cells. Potency, µM (series often up to 46.1 µM), usual class: cytotoxic. 400,000 tested, 3.4% active. AID 1347076. KB-V1 MDR cells viability, CellTiter-Glo, 72 h; note: nearly all actives have a fitted effect of over 60% in size
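Cytotoxicity toward P-gp-expressing KB-V1 cells was determined as loss of CellTiter-Glo luminescence after 72 h at 37 degrees C. Compounds were tested in quantitative HTS format across a concentration range, with curves fitted to normalized data.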
ELG1 DNA repair: blocks ELG1-dependent DNA repair in HEK293T cells. 330,000 tested, 2.3% active. HEK293T ELG1-luciferase reporter, luminescence, 16 h; DNA damage induced by 5-fluorouridine. Potency, µM (series often up to 46.1 µM), most hits filed as inhibitors. AID 504467; note: nearly all actives have a fitted effect of over 55% in size
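Overnight (16 hr) co-exposure of 2,000 cells/well to 5-fluorouridine and compound at 37 °C preceded detection. Luciferase was quantified via ONE-Glo luminescence; loss of signal denotes inhibition.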
KB-3-1 tox: KB-3-1 parental cell cytotoxicity | KB-3-1 viability, CellTiter-Glo ATP luminescence, 72 h | 400,000 tested, 1.4% active | Potency, µM (titrated, usually from 46.1 µM), usual class: cytotoxic; note: nearly all actives have a fitted effect of over 60% in size
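Cytotoxicity measured as CellTiter-Glo luminescence after 72 h at 37 C. Compound titrations were pinned onto drug-naive KB-3-1 parental adenocarcinoma cells grown in DMEM with 10% FBS, and normalized data fitted to concentration-response curves.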
Large screens that a line does not name were inactive; ! = repeats disagree. Calls come from the whole dose curve; as a rule, active = well fitted curve in the direction sought with a large enough effect; inconclusive = small, poorly fitted or top-dose-only effect, or another doubt; inactive = no such curve, though single readings can be large; an effect the other way counts as inactive or inconclusive.

COc1cccc(NC(=O)c2ccccc2-c2nc(-c3ccccc3)no2)c1	KB-V1 cytotox inconclusive
Cc1nc2cccnc2n1C1CCN(S(=O)(=O)c2ccc(C(C)C)cc2)CC1	none (no result: SW480 rerep, MCF10A rereplic, ELG1 DNA repair)
O=C1CC(C(=O)N(c2ccc(F)cc2)C(C(=O)NC2CCCC2)c2ccccn2)CS1 (centres undefined)	KB-V1 cytotox 12µM
CC(C)COC(=O)c1cccc2c1-c1ccccc1/C2=N\O	MCF10A rereplic 18.4µM, ELG1 DNA repair inconclusive
Cc1ccc(CCNC(=O)CCn2nc(-c3ccccc3)ccc2=O)cc1	none (no result: SW480 rerep, MCF10A rereplic, ELG1 DNA repair)
CC(C)Sc1nc2ccccc2n1CC(=O)NCc1ccc2c(c1)OCO2	KB-V1 cytotox 15µM, ELG1 DNA repair inconclusive
COCc1c(C(=O)OCC(=O)N2c3ccccc3CC2C)oc2ccccc12 (centres undefined)	none
Cc1ccccc1C(=O)Nc1ccc(C(=O)N/N=C/c2ccccn2)cc1	none
COc1cc(C(=O)OCCCc2cc3ccccc3c(=O)o2)cc(OC)c1OC	ELG1 DNA repair inconclusive
O=C(CSc1nncs1)Nc1nccs1	none
CCOC(=O)N1CCN(c2ncc3c(n2)CC(c2ccc(OC)c(OC)c2)CC3=O)CC1 (centres undefined)	KB-V1 cytotox 4.1µM, KB-3-1 tox inconclusive (no result: SW480 rerep, MCF10A rereplic, ELG1 DNA repair)
COc1cc2ccccc2cc1C(=O)N1CCN(C(C)=O)CC1	SW480 rerep inconclusive
COc1ccc(CCN2CC(C(=O)N(C)CC(=O)Nc3ccc(Cl)c(C(F)(F)F)c3)CC2=O)cc1OC (centres undefined)	ELG1 DNA repair inconclusive
CCOC(=O)C1=C(C)NC(C)=C(C(=O)OCC)C1C(=O)OCC(=O)NCc1ccccc1OC	ELG1 DNA repair 11.6µM
COC(=O)c1ccc(N2CCOCC2)c(NC(=O)Nc2cccc(OC)c2)c1	KB-V1 cytotox inconclusive, ELG1 DNA repair inconclusive
COc1ccc(NC(=O)c2sc3nc(-c4cccnc4)ccc3c2N)cc1OC	SW480 rerep inconclusive, MCF10A rereplic 14.6µM
CC12C(=O)N(c3nccs3)C(=O)C1(C)C1CCC2O1 (centres undefined)	SW480 rerep inconclusive (no result: ELG1 DNA repair)
N#Cc1c(-c2ccccc2)cc2nc3ccccc3n2c1N	MCF10A rereplic 12µM, ELG1 DNA repair inconclusive
O=C(Nc1csc([N+](=O)[O-])c1)Nc1ccccc1Cl	MCF10A rereplic 11.6µM, KB-V1 cytotox inconclusive
CCc1ccccc1NC(=O)c1cc2ncc(Br)cn2n1	ELG1 DNA repair inconclusive
COC(=O)CSc1nnc([C@H](Cc2ccccc2)NC(=O)OC(C)(C)C)o1	none
CCOc1ccccc1N1CCN(C(=O)c2cc3c(C)cc(C)cc3[nH]2)CC1	SW480 rerep 21µM, MCF10A rereplic inconclusive, KB-V1 cytotox 23µM, KB-3-1 tox 18µM
CCOc1ccc(N2C(=O)C3C(c4ccccc4)=NN(c4ccccc4)C3C2=O)cc1 (centres undefined)	none
CCN1C/C(=C\c2cccc([N+](=O)[O-])c2)C(=O)/C(=C/c2cccc([N+](=O)[O-])c2)C1	SW480 rerep 0.58µM, MCF10A rereplic 2.6µM, KB-V1 cytotox inconclusive, ELG1 DNA repair 3.3µM, KB-3-1 tox 0.92µM
CCOC(=O)c1ccc(NC(=S)N(CCCN(CC)CC)Cc2ccco2)cc1	MCF10A rereplic inconclusive
Cn1c(=O)c2c(nc(N3CCNCC3)n2Cc2ccccc2Cl)n(C)c1=O	none
COCCNC(=O)c1cc2oc3ccccc3c2n1C	KB-V1 cytotox 23.1µM, ELG1 DNA repair inconclusive
Cc1cccc(Nc2ccccc2C(=O)OCC(=O)NCc2ccco2)c1C	SW480 rerep inconclusive, MCF10A rereplic inconclusive, KB-V1 cytotox 13µM, KB-3-1 tox inconclusive
COc1ccc(CCNc2ncnc3c2[nH]c2cc(OC)c(OC)cc23)cc1OC	SW480 rerep 18µM, MCF10A rereplic 18µM, ELG1 DNA repair inconclusive
Cc1c(C(=O)NCc2ccc(Cl)c(Cl)c2)sc(=O)n1Cc1ccc(S(=O)(=O)N(C)C)cc1	KB-V1 cytotox inconclusive, KB-3-1 tox 8.2µM (no result: SW480 rerep, MCF10A rereplic, ELG1 DNA repair)
Cc1ccccc1NC(=O)Cc1nc(-c2c[nH]c(C(=O)N3CCCC3)c2)cs1	ELG1 DNA repair 16µM
Cc1ccccc1CN(c1ccc(C(=O)N2CCc3ccccc3C2)cc1)S(C)(=O)=O	MCF10A rereplic inconclusive, KB-V1 cytotox 10.3µM, ELG1 DNA repair 14.6µM, KB-3-1 tox 10.3µM
Cc1ccc2nc(-c3cccc(SC4CCCCC4)c3)c(NCc3ccccc3)n2c1	SW480 rerep inconclusive, MCF10A rereplic 18.4µM, KB-V1 cytotox inconclusive, ELG1 DNA repair 25.9µM, KB-3-1 tox inconclusive
Cc1cc(C(=O)COC(=O)c2cc(Cl)c(O)c(Cl)c2)c(C)n1C	ELG1 DNA repair inconclusive, KB-3-1 tox inconclusive
OCCNc1ncnc2ccc(Br)cc12	ELG1 DNA repair 9.2µM
CCOC(=O)c1c(C)[nH]c(C(=O)COC(=O)C(C)N2C(=O)C3CCCCC3C2=O)c1C (centres undefined)	MCF10A rereplic inconclusive, KB-V1 cytotox inconclusive, ELG1 DNA repair inconclusive
CCC(C)(C)C1CCC2(CC1)NC(=O)N(CC(=O)NCCc1ccc(OC)c(OC)c1)C2=O (centres undefined)	KB-V1 cytotox 16.4µM, ELG1 DNA repair inconclusive, KB-3-1 tox inconclusive
CC(=O)Nc1cccc(-c2ccnc3c2CC(C)(C(=O)NCC2CC2)O3)c1 (centres undefined)	KB-3-1 tox 11.6µM (no result: SW480 rerep, MCF10A rereplic, ELG1 DNA repair)
COc1ccc(CCNC(=S)Nc2ccc(C(C)C)cc2)cc1	MCF10A rereplic inconclusive, KB-V1 cytotox 23.1µM, KB-3-1 tox inconclusive
O=C(NCc1ccccc1)c1cccc(COc2ccccc2Cl)c1	MCF10A rereplic inconclusive, KB-V1 cytotox inconclusive, ELG1 DNA repair inconclusive
COC(=O)c1ccccc1NC(=O)CSCC(=O)Nc1ccccc1OC	KB-V1 cytotox 9.2µM
C=CCN1c2ccccc2[C@]23C[C@@H](C(=O)OC)N(C(=O)NC4CCCC4)C2=NC(C(=O)OC)=C(C(=O)OC)[C@H]13	SW480 rerep inconclusive (no result: ELG1 DNA repair)
Cc1ccccc1C(=O)Nc1ccc(Br)cn1	ELG1 DNA repair inconclusive
Cc1nn(Cc2ccccc2)c(Cl)c1C(=O)OCc1nnc(-c2ccccc2)o1	MCF10A rereplic inconclusive, KB-V1 cytotox 7.3µM, ELG1 DNA repair inconclusive
CC(C)c1ccccc1-n1c(SCc2cc(=O)oc3ccc4ccccc4c23)nnc1-c1cccnc1	KB-V1 cytotox 21µM, ELG1 DNA repair 23µM, KB-3-1 tox inconclusive (no result: SW480 rerep)
Cn1c(=O)c2c(nc(SCCN3CCOCC3)n2Cc2cccc3ccccc23)n(C)c1=O	KB-V1 cytotox 4.11µM, ELG1 DNA repair inconclusive
COc1ccc(NC(=O)N(C2CCCCC2)C2CCN(C(C)C)CC2)c(OC)c1	KB-V1 cytotox 15µM
CC(C)(C)OC(=O)C[C@H]1C/C=C\C[C@@H](CC(=O)N(CCO)Cc2ccccc2)C(=O)N[C@H](Cc2c[nH]c3ccccc23)COC1=O	MCF10A rereplic inconclusive, ELG1 DNA repair 21µM
CCOC(=O)c1[nH]c2cc(OC)c(OC)cc2c1NC(=O)C(C)N1CCN(Cc2ccccc2)CC1 (centres undefined)	SW480 rerep inconclusive, MCF10A rereplic inconclusive, KB-V1 cytotox inconclusive, ELG1 DNA repair 9.2µM, KB-3-1 tox inconclusive
COc1cc(-c2cc3nc4ccccc4n3c(N)c2C#N)cc(OC)c1OC	SW480 rerep inconclusive, MCF10A rereplic inconclusive, KB-V1 cytotox inconclusive, ELG1 DNA repair inconclusive
